# Results from PubChem BioAssay (EPA / NIEHS).
# Records with an inconclusive call do not appear. Calls of active or inactive are those of the source. How the source made its calls: active means hit-call score of the fitted dose curve at least 0.9, where 1 is the maximum; inconclusive means response in the unintended direction; inactive means score below 0.9.
# Assays:
# [1] = target: Muscarinic acetylcholine receptor M2 (Homo sapiens) (UniProt P08172); assay: NVS_GPCR_hM2: NovaScreen (NVS) G Protein-Coupled Receptor Assay for human Muscarinic, M2 Receptor (AID 2283273)
# Procedure, shortened: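 Radioligand displacement on human M2 receptor membranes from CHO cells, 1 h incubation, filtration with scintillation counting. Primary screen in duplicate at 25 uM; actives retested in concentration series; loss of signal fitted versus DMSO.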
# [2] = target: human Adrenergic, Beta 1 Receptor (Adrb1), ADRB1 (gene 153) (UniProt P08588); assay: NVS_GPCR_hAdrb1: NovaScreen (NVS) G Protein-Coupled Receptor Assay for human Adrenergic, Beta 1 Receptor (Adrb1) (AID 2283258)
# Procedure, shortened: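 Cell-free radioligand displacement on receptor from human neuroepithelioma cells; 2 h after dosing, filter-based scintillation counting. Primary screen in duplicate at 25 uM, actives retested in concentration series; loss of signal vs DMSO baseline.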
# [3] = target: human Adrenergic, Alpha 2c Receptor (Adra2C), ADRA2C (gene 152) (UniProt P18825); assay: NVS_GPCR_hAdra2C: NovaScreen (NVS) G Protein-Coupled Receptor Assay for human Adrenergic, Alpha 2c Receptor (Adra2C) (AID 2283259)
# Procedure, shortened: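 Radioligand binding on Sf9-expressed receptor membranes, 1 h after chemical dosing, filter-based scintillation read-out. Loss of binding fitted positively versus DMSO; primary duplicate screen at 25 uM, actives retested in concentration series.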
# [4] = target: Beta-2 adrenergic receptor (Homo sapiens) (UniProt P07550); assay: NVS_GPCR_hAdrb2: NovaScreen (NVS) G Protein-Coupled Receptor Assay for human Adrenergic, Beta 2 Receptor (Adrb2) (AID 2283261)
# Procedure, shortened: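 Filter-based radioligand binding using receptor prepared from CHO cells, 1 h incubation, scintillation counting. Primary screen in duplicate at 25 uM, actives retested in concentration series; loss of binding relative to DMSO.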
# [5] = target: human Dopamine Receptor D4.4 (DRD4.4), DRD4 (gene 1815) (UniProt P21917); assay: NVS_GPCR_hDRD4.4: NovaScreen (NVS) G Protein-Coupled Receptor Assay for human Dopamine Receptor D4.4 (DRD4.4) (AID 2283264)
# Procedure, shortened: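 Radioligand displacement on human DRD4.4 from CHO-derived membranes, 1 hour incubation, bound counts read by filtration and scintillation. Primary screen in duplicate at 25 uM; actives followed up in concentration series.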
# [6] = target: human Dopamine Receptor D2 (DRD2), DRD2 (gene 1813) (UniProt P14416); assay: NVS_GPCR_hDRD2s: NovaScreen (NVS) G Protein-Coupled Receptor Assay for human Dopamine Receptor D2 (DRD2) (AID 2283266)
# Procedure, shortened: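 Radioligand displacement used human DRD2 membranes extracted from CHO cells and was read by filter-based scintillation counting after 1.5 hours. Primary screening was in duplicate at 25 uM. Loss of signal versus DMSO was fitted, with concentration series in follow-up.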
# [7] = target: human Histamine 1 Receptor (H1), HRH1 (gene 3269) (UniProt P35367); assay: NVS_GPCR_hH1: NovaScreen (NVS) G Protein-Coupled Receptor Assay for human Histamine 1 Receptor (H1) (AID 2283268)
# Procedure, shortened: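 Cell-free radioligand displacement at human H1 receptor, 1 h, filter scintillation counting; primary screen 25 uM in duplicate, hits in concentration series; loss of binding fitted vs DMSO.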
# [8] = target: D(1A) dopamine receptor (Homo sapiens) (UniProt P21728); assay: NVS_GPCR_hDRD1: NovaScreen (NVS) G Protein-Coupled Receptor Assay for human Dopamine Receptor D1 (DRD1) (AID 2283269)
# Procedure, shortened: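 HEK293-derived receptor preparation; radioligand competitive displacement; 1 h; filtration + scintillation counting. DMSO = negative control/baseline. Primary: 25 uM, duplicate; secondary: concentration–response for actives.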
# [9] = target: human Neuropeptide Receptor Y1 (NPY1), NPY1R (gene 4886) (UniProt P25929); assay: NVS_GPCR_hNPY1: NovaScreen (NVS) G Protein-Coupled Receptor Assay for human Neuropeptide Receptor Y1 (NPY1) (AID 2283276)
# Procedure, shortened: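 Cell-free radioligand binding using receptor extracted from SK-N-MC cells, 1 h incubation, filter-based scintillation counting. Primary screen single concentration 25 uM in duplicate; actives followed in concentration series. Loss of bound signal scored versus DMSO.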
# [10] = target: human Neurokinin, NK2 Receptor, TACR2 (gene 6865) (UniProt P21452); assay: NVS_GPCR_hNK2: NovaScreen (NVS) G Protein-Coupled Receptor Assay for human Neurokinin, NK2 Receptor (AID 2283278);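 further: actives reduce bound radioligand signal relative to DMSO baseline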
# Procedure, shortened: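 Filter-based scintillation counting measured radioligand bound to receptor extracted from CHO cells, 4 hours after compound addition. Chemicals screened first at 25 uM in duplicate, with actives retested in concentration series relative to DMSO.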
# [11] = target: Muscarinic acetylcholine receptor M1 (Homo sapiens) (UniProt P11229); assay: NVS_GPCR_hM1: NovaScreen (NVS) G Protein-Coupled Receptor Assay for human Muscarinic, M1 Receptor (AID 2283270)
# Procedure, shortened: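 Cell-free radioligand displacement using membrane protein extracted from CHO cells, read by filter-based scintillation counting 1 h after dosing. Loss of bound signal fitted versus DMSO; primary screen single concentration 25 uM in duplicate, actives followed by concentration series.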
# [12] = target: Muscarinic acetylcholine receptor M3 (Homo sapiens) (UniProt P20309); assay: NVS_GPCR_hM3: NovaScreen (NVS) G Protein-Coupled Receptor Assay for human Muscarinic, M3 Receptor (AID 2283272)
# Procedure, shortened: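 Radioligand displacement binding on human M3 receptor in CHO-derived membranes, 1 h incubation, filter-based scintillation counting. Primary screen in duplicate at 25 uM; actives followed up in concentration series; loss of signal versus DMSO.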
# [13] = target: human Muscarinic, M4 Receptor, CHRM4 (gene 1132) (UniProt P08173); assay: NVS_GPCR_hM4: NovaScreen (NVS) G Protein-Coupled Receptor Assay for human Muscarinic, M4 Receptor (AID 2283274)
# Procedure, shortened: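 Cell-free radioligand displacement using CHO-derived human M4 receptor protein, 1 h after dosing; bound radioactivity by filtration and scintillation counting. Primary screen single 25 uM duplicate, actives followed in concentration series.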
# [14] = target: Muscarinic acetylcholine receptor M5 (Homo sapiens) (UniProt P08912); assay: NVS_GPCR_hM5: NovaScreen (NVS) G Protein-Coupled Receptor Assay for human Muscarinic, M5 Receptor (AID 2283275)
# Procedure, shortened: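 Radioligand displacement on CHO-derived membrane preparations, 1 h, filter-based scintillation counting. Single-concentration duplicate screen at 25 uM; hits (e.g. 30% inhibition) retested in singleton concentration-response up to 50 uM. Loss of binding fitted versus DMSO.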
# [15] = target: Neuropeptide Y receptor type 2 (Homo sapiens) (UniProt P49146); assay: NVS_GPCR_hNPY2: NovaScreen (NVS) G Protein-Coupled Receptor Assay for human Neuropeptide Receptor Y2 (NPY2) (AID 2283277)
# Procedure, shortened: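 Radioligand binding on membranes extracted from SK-N-MC cells, cell-free, read 1 h after dosing by filter-based scintillation counting. Loss of signal vs DMSO. Primary screen in duplicate at 25 uM; actives followed up in concentration-response up to 50 uM.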
# [16] = target: Type-1 angiotensin II receptor (Homo sapiens) (UniProt P30556); assay: NVS_GPCR_hAT1: NovaScreen (NVS) G Protein-Coupled Receptor Assay for human Angiotensin II receptor type 1 (AT1) (AID 2283263)
# Procedure, shortened: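 Membranes from KAN-TS cells; radioligand competitive displacement, 3 h, filtration and scintillation counting. Single-point duplicate screen at 25 uM, then concentration-response up to 50 uM for hits; loss of signal fitted versus DMSO.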
# [17] = target: human Leukotriene B4 Receptor 1 (LTB4-BLT1), LTB4R (gene 1241) (UniProt Q15722); assay: NVS_GPCR_hLTB4_BLT1: NovaScreen (NVS) G Protein-Coupled Receptor Assay for human Leukotriene B4 Receptor 1 (LTB4-BLT1) (AID 2283271)
# Procedure, shortened: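 Radioligand displacement binding on receptor extracted from human neutrophils, cell-free, 1 h after dosing; filter-based scintillation counting. Primary screen in duplicate at 25 uM, actives retested in concentration-response up to 50 uM; loss of signal versus DMSO.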
# [18] = target: human Endothelin Receptor Type A (ETA), EDNRA (gene 1909) (UniProt P25101); assay: NVS_GPCR_hETA: NovaScreen (NVS) G Protein-Coupled Receptor Assay for human Endothelin Receptor Type A (ETA) (AID 2283265)
# Procedure, shortened: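 Cell-free radioligand displacement using SH-SY5Y-derived protein, 3 h incubation, filter-based scintillation counting. Primary screen in duplicate at 25 uM; actives then run in concentration-response up to 50 uM; loss of binding fitted versus DMSO.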
# [19] = target: human Endothelin Receptor Type B (ETB), EDNRB (gene 1910) (UniProt P24530); assay: NVS_GPCR_hETB: NovaScreen (NVS) G Protein-Coupled Receptor Assay for human Endothelin Receptor Type B (ETB) (AID 2283267)
# Procedure, shortened: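 Human astrocytoma cell membranes; radioligand competitive binding read by filter scintillation counting 4 hours after dosing. Single-concentration duplicate screen at 25 uM, then singleton concentration-response up to 50 uM; loss of signal versus DMSO.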
# Chain of Muscarinic acetylcholine receptor M3 (Homo sapiens) (P20309 whole entry, looked up): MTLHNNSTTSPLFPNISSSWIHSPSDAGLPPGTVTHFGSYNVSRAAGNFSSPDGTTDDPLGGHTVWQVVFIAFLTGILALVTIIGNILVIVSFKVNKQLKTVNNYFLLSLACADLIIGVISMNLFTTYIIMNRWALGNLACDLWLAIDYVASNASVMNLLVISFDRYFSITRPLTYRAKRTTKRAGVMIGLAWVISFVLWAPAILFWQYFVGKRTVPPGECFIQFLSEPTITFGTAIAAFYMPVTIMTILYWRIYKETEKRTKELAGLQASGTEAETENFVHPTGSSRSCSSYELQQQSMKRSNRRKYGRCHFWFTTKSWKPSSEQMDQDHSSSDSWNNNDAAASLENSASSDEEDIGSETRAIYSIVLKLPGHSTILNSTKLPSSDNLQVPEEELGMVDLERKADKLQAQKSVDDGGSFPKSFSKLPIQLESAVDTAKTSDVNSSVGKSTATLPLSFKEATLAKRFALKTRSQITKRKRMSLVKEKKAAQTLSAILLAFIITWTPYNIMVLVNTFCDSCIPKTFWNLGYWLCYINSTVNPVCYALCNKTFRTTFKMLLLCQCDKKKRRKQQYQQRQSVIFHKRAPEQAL
# Chain of Beta-2 adrenergic receptor (Homo sapiens) (P07550 whole entry, looked up): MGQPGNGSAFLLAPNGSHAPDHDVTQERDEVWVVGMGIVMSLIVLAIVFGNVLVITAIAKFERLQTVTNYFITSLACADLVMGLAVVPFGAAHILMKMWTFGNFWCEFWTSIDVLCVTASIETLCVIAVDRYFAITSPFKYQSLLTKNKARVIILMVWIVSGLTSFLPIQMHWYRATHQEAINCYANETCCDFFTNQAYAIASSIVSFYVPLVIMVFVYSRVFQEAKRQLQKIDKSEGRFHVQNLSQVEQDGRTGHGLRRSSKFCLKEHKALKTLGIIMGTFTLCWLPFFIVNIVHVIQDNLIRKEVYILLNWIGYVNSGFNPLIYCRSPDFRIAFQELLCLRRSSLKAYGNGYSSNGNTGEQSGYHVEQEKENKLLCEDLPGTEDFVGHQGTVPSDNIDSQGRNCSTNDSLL
# Chain of human Adrenergic, Beta 1 Receptor (Adrb1), ADRB1 (gene 153) (P08588 whole entry, looked up): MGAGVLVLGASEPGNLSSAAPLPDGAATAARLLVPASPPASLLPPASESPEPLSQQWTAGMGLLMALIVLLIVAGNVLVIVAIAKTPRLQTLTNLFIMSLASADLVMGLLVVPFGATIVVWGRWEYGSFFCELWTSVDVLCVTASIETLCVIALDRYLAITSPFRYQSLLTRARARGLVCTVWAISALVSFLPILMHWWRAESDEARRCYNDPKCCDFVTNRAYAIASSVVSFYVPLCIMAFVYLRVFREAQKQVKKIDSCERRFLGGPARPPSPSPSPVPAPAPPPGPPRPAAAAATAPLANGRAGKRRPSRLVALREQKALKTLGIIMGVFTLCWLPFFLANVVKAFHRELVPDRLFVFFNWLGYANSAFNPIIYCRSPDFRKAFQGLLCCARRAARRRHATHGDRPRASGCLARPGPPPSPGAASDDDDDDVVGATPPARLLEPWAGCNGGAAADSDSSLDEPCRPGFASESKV
# Chain of human Muscarinic, M4 Receptor, CHRM4 (gene 1132) (P08173 whole entry, looked up): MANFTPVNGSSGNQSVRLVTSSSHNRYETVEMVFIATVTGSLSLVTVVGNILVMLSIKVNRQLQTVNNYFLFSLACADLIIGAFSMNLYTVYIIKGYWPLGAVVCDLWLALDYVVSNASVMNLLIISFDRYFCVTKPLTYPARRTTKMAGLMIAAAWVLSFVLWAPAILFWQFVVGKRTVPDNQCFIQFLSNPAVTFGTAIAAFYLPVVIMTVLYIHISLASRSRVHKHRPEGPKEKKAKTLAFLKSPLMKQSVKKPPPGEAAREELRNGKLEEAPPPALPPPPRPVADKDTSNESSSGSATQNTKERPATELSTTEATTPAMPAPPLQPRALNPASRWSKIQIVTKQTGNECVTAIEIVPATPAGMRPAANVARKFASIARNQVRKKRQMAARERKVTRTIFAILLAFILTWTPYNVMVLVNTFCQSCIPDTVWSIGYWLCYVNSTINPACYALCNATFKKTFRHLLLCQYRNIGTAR
# Chain of human Dopamine Receptor D4.4 (DRD4.4), DRD4 (gene 1815) (P21917 whole entry, looked up): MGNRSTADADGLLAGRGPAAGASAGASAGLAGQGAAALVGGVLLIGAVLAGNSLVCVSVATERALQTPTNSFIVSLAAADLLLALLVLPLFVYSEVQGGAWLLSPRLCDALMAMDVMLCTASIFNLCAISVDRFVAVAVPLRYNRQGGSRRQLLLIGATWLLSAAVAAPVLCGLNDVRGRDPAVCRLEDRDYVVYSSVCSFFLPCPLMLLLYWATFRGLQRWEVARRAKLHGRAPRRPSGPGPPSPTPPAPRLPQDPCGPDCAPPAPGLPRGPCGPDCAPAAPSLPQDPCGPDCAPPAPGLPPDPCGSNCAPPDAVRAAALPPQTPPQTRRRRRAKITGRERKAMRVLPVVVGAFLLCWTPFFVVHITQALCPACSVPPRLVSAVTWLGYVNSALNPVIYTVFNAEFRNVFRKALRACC
# Chain of human Histamine 1 Receptor (H1), HRH1 (gene 3269) (P35367 whole entry, looked up): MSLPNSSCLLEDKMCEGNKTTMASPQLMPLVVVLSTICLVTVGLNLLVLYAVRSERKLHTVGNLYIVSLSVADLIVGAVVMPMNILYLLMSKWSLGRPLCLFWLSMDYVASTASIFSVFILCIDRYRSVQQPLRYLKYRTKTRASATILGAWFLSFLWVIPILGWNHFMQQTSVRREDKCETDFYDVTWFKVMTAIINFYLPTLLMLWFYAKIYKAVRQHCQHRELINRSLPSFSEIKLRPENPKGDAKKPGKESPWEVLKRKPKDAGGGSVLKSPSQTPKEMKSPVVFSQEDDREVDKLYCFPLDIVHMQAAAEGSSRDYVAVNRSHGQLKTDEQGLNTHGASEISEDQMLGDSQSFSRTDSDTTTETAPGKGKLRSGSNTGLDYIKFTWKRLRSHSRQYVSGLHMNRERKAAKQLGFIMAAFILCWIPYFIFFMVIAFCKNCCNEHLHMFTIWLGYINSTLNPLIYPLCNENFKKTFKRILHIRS
# Chain of human Neurokinin, NK2 Receptor, TACR2 (gene 6865) (P21452 whole entry, looked up): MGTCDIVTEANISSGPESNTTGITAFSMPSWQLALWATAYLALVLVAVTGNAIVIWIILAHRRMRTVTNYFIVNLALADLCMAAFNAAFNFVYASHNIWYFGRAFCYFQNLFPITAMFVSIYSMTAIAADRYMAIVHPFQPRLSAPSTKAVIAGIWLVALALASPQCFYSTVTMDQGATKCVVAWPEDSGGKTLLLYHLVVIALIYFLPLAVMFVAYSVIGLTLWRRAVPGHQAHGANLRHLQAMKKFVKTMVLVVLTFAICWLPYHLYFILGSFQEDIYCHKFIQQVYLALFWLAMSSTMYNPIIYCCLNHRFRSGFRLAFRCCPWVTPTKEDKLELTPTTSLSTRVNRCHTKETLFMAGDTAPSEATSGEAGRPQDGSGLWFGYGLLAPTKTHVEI
# Chain of D(1A) dopamine receptor (Homo sapiens) (P21728 whole entry, looked up): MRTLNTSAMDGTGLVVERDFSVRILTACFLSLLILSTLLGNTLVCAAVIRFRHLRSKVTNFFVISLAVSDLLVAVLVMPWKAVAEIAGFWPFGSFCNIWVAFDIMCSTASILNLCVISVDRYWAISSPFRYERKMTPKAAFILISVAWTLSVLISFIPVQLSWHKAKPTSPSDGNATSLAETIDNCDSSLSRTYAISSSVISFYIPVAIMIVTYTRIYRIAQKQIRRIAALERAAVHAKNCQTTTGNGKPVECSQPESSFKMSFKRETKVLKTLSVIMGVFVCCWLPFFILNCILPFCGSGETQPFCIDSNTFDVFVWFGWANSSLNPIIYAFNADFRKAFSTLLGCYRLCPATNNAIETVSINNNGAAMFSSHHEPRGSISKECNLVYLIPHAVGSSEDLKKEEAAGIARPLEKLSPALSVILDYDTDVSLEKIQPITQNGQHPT
# Chain of human Dopamine Receptor D2 (DRD2), DRD2 (gene 1813) (P14416 whole entry, looked up): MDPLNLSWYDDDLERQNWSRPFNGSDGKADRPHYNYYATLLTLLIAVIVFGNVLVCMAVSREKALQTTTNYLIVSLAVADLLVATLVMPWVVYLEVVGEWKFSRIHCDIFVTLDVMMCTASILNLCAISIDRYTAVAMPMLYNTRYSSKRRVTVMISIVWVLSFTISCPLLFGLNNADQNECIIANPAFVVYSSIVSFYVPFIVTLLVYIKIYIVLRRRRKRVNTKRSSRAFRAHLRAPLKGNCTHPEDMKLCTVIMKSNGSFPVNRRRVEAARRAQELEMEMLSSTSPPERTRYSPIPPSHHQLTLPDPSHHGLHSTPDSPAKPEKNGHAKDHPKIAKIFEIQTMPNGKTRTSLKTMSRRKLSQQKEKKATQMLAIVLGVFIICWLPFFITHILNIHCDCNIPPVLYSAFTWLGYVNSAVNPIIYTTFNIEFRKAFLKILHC
# Chain of human Adrenergic, Alpha 2c Receptor (Adra2C), ADRA2C (gene 152) (P18825 whole entry, looked up): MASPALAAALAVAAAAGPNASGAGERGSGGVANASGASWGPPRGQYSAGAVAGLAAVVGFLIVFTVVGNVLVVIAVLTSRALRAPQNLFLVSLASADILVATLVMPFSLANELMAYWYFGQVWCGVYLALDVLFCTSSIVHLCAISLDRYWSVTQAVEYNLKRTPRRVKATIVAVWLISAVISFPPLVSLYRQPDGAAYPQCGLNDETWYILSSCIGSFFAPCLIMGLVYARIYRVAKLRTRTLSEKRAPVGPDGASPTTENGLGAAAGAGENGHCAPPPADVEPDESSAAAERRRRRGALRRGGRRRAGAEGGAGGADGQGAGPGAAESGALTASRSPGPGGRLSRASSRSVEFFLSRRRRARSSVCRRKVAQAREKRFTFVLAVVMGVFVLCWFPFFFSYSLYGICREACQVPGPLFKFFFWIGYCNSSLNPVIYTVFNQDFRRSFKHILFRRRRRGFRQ
# Chain of human Leukotriene B4 Receptor 1 (LTB4-BLT1), LTB4R (gene 1241) (Q15722 whole entry, looked up): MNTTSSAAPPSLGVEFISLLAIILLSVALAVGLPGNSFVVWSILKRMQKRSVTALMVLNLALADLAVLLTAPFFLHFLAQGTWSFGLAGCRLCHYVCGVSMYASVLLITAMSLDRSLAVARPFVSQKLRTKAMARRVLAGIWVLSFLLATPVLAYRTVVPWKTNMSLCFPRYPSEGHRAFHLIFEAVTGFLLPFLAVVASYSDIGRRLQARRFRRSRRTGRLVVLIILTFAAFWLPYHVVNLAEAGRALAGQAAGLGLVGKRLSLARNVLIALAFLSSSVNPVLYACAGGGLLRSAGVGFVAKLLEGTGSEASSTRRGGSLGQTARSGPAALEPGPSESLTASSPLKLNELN
compound,measurement,setting,value
Nc1ccc2c(c1)C(=O)c1ccccc1C2=O,outcome,[1],inactive
NC(=O)Cn1c(=O)cc(CCN2CCN(c3nccc4sccc34)CC2)c2ccc(F)cc21,AC50,[2],1.38 µM (active)
same,AC50,[3],0.666 µM (active)
same,AC50,[4],8.69 µM (active)
same,AC50,[5],0.023 µM (active)
same,AC50,[6],0.926 µM (active)
same,AC50,[7],0.199 µM (active)
same,AC50,[8],0.00708 µM (active)
same,AC50,[9],9.95 µM (active)
same,AC50,[10],33.7 µM (active)
Cc1nc(-c2ccc3c(c2)CCN(CCC2CCC(NC(=O)/C=C/c4ccc(F)cc4)CC2)CC3)no1 (stereo not given),outcome,[6],inactive
same,AC50,[11],0.148 µM (active)
same,outcome,[12],inactive
same,AC50,[1],0.0463 µM (active)
same,AC50,[13],0.123 µM (active)
same,outcome,[14],inactive
O=C(N[C@@H](Cc1ccccc1)[C@@H](O)C(=O)N1C[C@@H](O)[C@@H](O)C1)c1cc2cc(Cl)ccc2[nH]1,outcome,[8],inactive
same,outcome,[13],inactive
same,AC50,[10],22.6 µM (active)
COc1cc(-c2nc(NC(=O)c3cc4cc(C)cc(C)c4n3CC(=O)O)sc2CCC2CCCCC2)c(OC)cc1Cl,AC50,[10],15.9 µM (active)
Cc1ccc(Cl)cc1,outcome,[15],inactive
CCCCC(CC)COC(=O)CC(C(=O)OCC(CC)CCCC)S(=O)(=O)O (stereo not given),AC50,[2],6.35 µM (active)
same,AC50,[3],7.47 µM (active)
same,AC50,[4],14.6 µM (active)
same,AC50,[16],17.7 µM (active)
same,AC50,[5],10.5 µM (active)
same,AC50,[6],16.5 µM (active)
same,AC50,[7],35.5 µM (active)
same,AC50,[8],7.29 µM (active)
same,AC50,[11],34.6 µM (active)
same,AC50,[17],25 µM (active)
same,AC50,[12],39.4 µM (active)
same,AC50,[13],37.6 µM (active)
same,AC50,[14],18 µM (active)
same,AC50,[10],35.7 µM (active)
C=CCOC(=O)c1ccccc1C(=O)OCC=C,AC50,[12],36.7 µM (active)
CCCc1cc(=O)[nH]c(=S)[nH]1,outcome,[10],inactive
Cc1c(C(=O)O)c(O)cc2c1C(=O)c1c(O)c([C@@H]3O[C@H](CO)[C@@H](O)[C@H](O)[C@H]3O)c(O)c(O)c1C2=O,outcome,[12],inactive
same,outcome,[1],inactive
same,outcome,[13],inactive
CNC(=O)[C@H]1O[C@@H](n2cnc3c(NCc4cc(Cl)ccc4OCc4cc(C)no4)ncnc32)[C@H](O)[C@@H]1N,outcome,[3],inactive
CCCCc1ccc2c(n1)[C@@H](c1ccc(OC)cc1C[C@H](C)C(=O)O)[C@H](C(=O)O)[C@H]2c1ccc2c(c1)OCO2,AC50,[18],0.00472 µM (active)
same,AC50,[19],0.00361 µM (active)
NCC1(Cc2noc(=O)[nH]2)CCCCC1,outcome,[18],inactive
same,outcome,[19],inactive
CCOC(=O)CCC(=O)OCC,outcome,[3],inactive
same,outcome,[4],inactive
same,outcome,[5],inactive
same,outcome,[6],inactive
same,outcome,[7],inactive
same,AC50,[17],25 µM (active)
same,outcome,[1],inactive
same,outcome,[15],inactive
same,outcome,[10],inactive
Nc1ccc(S(=O)(=O)c2ccc(N)cc2)cc1,outcome,[2],inactive
